Drawing on paper PMC11574364, this text covers binding signal for 6 sequences.

Among the targets are ASCC1 (Homo sapiens, UniProt Q8N9N2); RBMY1C (Homo sapiens, UniProt P0DJD4); THOC4 (Homo sapiens, UniProt Q86V81).
Holding throughout (test): protein domain microarray probed with biotinylated miRNA; Domain array: 20 mM Tris-HCl pH 7.4, 200 mM KCl, 0.2 mM EDTA, 0.05% NP40, 2 ug/ul heparin, overnight 4 C. ORF array: PBS pH 7.0 with RNase inhibitor, 100 ng RNA; high values mean tight binding
What all share (conditions): ssRNA

The target in a further experiment is T1, RBM12(3) (Homo sapiens, UniProt Q9NTZ6).
T1 sequence: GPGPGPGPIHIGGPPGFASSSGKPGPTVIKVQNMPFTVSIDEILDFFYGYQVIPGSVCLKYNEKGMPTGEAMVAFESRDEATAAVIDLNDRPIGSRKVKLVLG

Another experiment deals with T2, RBM41 (Homo sapiens, UniProt Q96IZ5).
T2 sequence: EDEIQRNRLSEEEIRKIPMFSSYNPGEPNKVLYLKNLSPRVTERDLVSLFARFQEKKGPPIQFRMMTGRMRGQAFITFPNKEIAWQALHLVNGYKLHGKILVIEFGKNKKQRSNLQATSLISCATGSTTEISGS

The target in the next experiment is T3, RBM15 (Homo sapiens, UniProt Q96T37).
T3 sequence: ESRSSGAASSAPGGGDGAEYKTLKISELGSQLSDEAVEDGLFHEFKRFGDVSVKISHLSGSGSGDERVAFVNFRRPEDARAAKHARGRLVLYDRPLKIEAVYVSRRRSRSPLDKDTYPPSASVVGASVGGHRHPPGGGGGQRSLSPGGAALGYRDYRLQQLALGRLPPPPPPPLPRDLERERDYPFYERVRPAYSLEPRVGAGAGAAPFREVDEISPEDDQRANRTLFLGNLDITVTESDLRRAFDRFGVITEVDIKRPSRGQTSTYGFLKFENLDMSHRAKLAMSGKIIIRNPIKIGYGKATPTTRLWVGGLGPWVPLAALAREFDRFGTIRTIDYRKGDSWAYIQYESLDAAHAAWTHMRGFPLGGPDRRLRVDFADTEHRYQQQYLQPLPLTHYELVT

The target in a further experiment is T4, TDRKH(1-2) (Homo sapiens, UniProt Q9Y2W6).
T4 sequence: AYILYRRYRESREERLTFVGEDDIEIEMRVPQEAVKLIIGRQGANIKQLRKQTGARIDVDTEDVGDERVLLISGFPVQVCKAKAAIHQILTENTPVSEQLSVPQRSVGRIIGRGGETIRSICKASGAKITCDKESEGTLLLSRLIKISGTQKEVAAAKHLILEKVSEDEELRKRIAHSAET

The target in another experiment is T5, RBMS1 (Homo sapiens, UniProt P29558).
T5 sequence: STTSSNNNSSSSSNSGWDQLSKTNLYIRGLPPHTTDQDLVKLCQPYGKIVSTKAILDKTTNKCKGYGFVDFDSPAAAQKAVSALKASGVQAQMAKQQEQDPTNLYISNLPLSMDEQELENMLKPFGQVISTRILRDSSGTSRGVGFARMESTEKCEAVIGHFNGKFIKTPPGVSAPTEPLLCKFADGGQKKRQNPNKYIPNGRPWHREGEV

The next experiment concerns the target T6, RBM15B (Homo sapiens, UniProt Q8NDT2).
T6 sequence: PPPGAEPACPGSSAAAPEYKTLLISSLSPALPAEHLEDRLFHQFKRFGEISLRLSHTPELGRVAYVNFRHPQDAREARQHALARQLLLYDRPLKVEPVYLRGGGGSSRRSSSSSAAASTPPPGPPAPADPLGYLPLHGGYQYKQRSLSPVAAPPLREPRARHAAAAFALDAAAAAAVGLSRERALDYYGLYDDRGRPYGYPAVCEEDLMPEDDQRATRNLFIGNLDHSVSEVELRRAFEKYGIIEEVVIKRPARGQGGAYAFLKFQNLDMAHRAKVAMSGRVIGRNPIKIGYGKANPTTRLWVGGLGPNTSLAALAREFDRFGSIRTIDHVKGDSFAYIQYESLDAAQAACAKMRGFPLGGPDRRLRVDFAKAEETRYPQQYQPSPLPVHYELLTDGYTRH

A further experiment deals with T7, SF1 (Homo sapiens, UniProt Q15637).
T7 sequence: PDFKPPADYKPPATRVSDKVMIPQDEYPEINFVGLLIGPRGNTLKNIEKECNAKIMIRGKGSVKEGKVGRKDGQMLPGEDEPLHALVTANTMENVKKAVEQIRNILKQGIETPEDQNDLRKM

Chain of RBMY1C (P0DJD4 1-110): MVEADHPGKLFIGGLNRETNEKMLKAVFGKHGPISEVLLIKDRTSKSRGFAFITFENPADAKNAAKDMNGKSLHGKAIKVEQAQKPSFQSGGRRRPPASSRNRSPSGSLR
Chain of ASCC1 (Q8N9N2 79-168): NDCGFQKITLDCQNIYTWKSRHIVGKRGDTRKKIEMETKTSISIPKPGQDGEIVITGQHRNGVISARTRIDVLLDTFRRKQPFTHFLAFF

Take UGAGGUAGUAGGUUGUAUGGUU: the binding signal with RBM12(3) was 35.9 ± 0.728 fluorescence intensity; with RBM41 it was 350 ± 12.9 fluorescence intensity; with RBM15, 537 ± 29.7 fluorescence intensity; in the experiment with ASCC1, 22.5 ± 1.64 fluorescence intensity; in the experiment with TDRKH(1-2), 45.7 ± 2.46 fluorescence intensity; with RBMS1, 316 ± 53.1 fluorescence intensity. Moreover, the binding signal is 309 ± 16.6 fluorescence intensity in the experiment with RBM15B, 1200 ± 27.5 fluorescence intensity with RBMY1C, 24.7 ± 4.35 fluorescence intensity with SF1 and 91.8 ± 21.8 fluorescence intensity with THOC4.

Turning to UGAGGUAGUAGGUUGUGUGGUU, the binding signal in the experiment with RBM12(3) worked out at 44.9 ± 5.61 fluorescence intensity; with RBM41, 435 ± 24.3 fluorescence intensity; in the experiment with RBM15, 501 ± 99.1 fluorescence intensity; in the experiment with ASCC1, 45.53 ± 0.0141 fluorescence intensity; in the experiment with TDRKH(1-2), 93.1 ± 19.1 fluorescence intensity; with RBMS1 it was 341 ± 18.8 fluorescence intensity. The binding signal in the experiment with RBM15B was determined as 268 ± 141 fluorescence intensity; in the experiment with RBMY1C, 1360 ± 26.2 fluorescence intensity; in the experiment with SF1, 24.25 ± 0.205 fluorescence intensity; with THOC4, 133 ± 30 fluorescence intensity.

As to CAGUGCAAUGAUGAAAGGGCAU, the binding signal with RBM12(3) came out at 27.1 ± 4.43 fluorescence intensity; in the experiment with RBM41 it was 284 ± 7.83 fluorescence intensity; in the experiment with RBM15, 315.16 ± 0.212 fluorescence intensity; with TDRKH(1-2), 40.4 ± 7.05 fluorescence intensity; in the experiment with RBMS1, 166 ± 3.01 fluorescence intensity; with RBM15B, 128 ± 12.3 fluorescence intensity. Further, the binding signal in the experiment with RBMY1C worked out at 1150 ± 31.6 fluorescence intensity; with SF1, 107.4 ± 0.728 fluorescence intensity; with THOC4, 40.5 ± 0.424 fluorescence intensity.

AGAGGUAGUAGGUUGCAUAGUU: the binding signal was 26.4 ± 4.72 fluorescence intensity with RBM12(3); 818 ± 64.1 fluorescence intensity with RBM41; 525 ± 1.24 fluorescence intensity with RBM15; 24.9 ± 3.57 fluorescence intensity with ASCC1; 29.6 ± 0.502 fluorescence intensity in the experiment with TDRKH(1-2); 365.1 ± 1.24 fluorescence intensity with RBMS1. For the same sequence, the binding signal with RBM15B was determined as 242 ± 10.9 fluorescence intensity; with RBMY1C, 1860 ± 11.9 fluorescence intensity; in the experiment with THOC4, 49.2 ± 7.5 fluorescence intensity.

As to UGAGGUAGUAGGUUGUAUAGUU, the binding signal was 45.9 ± 18.9 fluorescence intensity with RBM41; 82.1 ± 15.2 fluorescence intensity with RBM15; 78.2 ± 3.38 fluorescence intensity in the experiment with RBMS1; 42.7 ± 8.55 fluorescence intensity with RBM15B; 643 ± 42.4 fluorescence intensity with RBMY1C.

In the case of UAGCUUAUCAGACUGAUGUUGA, the binding signal was 134 ± 18.6 fluorescence intensity with RBM15, 29.7 ± 0.537 fluorescence intensity in the experiment with RBMS1, 30.7 ± 4.65 fluorescence intensity with RBM15B and 371 ± 23 fluorescence intensity with RBMY1C.
